Tests used:
Assay in all cases: SPOT peptide array binding signal intensity (averaged, normalized) (arbitrary units (background-subtracted, floor 0; scale differs between SH3 domains)); higher = stronger binding of the SH3 domain to the peptide
[1] = biological target: AgAbp1
Method in brief: (§1)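 Detection of bound protein relied on anti-GST antibody, an HRP anti-mouse secondary and luminol, with imaging and quantification in Genespotter. The bound protein was GST-fused SH3 domains from four yeast species, incubated at 10 μg/ml overnight at 4°C in TBS-based blocking buffer on cellulose membranes carrying synthetic 15-mer peptides with cysteines replaced by serines. Binding signal is normalized, background-subtracted spot intensity averaged over replicates, in arbitrary units that differ between domains.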

[2] = biological target: AgBbc1
Method in brief: as §1

[3] = biological target: AgBem1-D1
Method in brief: as §1

[4] = biological target: AgBzz1-D1
Method in brief: as §1

[5] = biological target: AgBzz1-D2
Method in brief: as §1

[6] = biological target: AgCyk3
Method in brief: as §1

[7] = biological target: AgFus1
Method in brief: as §1

[8] = biological target: AgHof1
Method in brief: as §1

[9] = biological target: AgHse1
Method in brief: as §1

[10] = biological target: AgLsb1
Method in brief: as §1

[11] = biological target: AgLsb4
Method in brief: as §1

[12] = biological target: AgMyo5
Method in brief: as §1

[13] = biological target: AgNbp2
Method in brief: as §1

[14] = biological target: AgRvs167
Method in brief: as §1

[15] = biological target: AgSho1
Method in brief: as §1

[16] = biological target: AgSla1-D1-D2
Method in brief: as §1

[17] = biological target: AgSla1-D3
Method in brief: as §1

[18] = biological target: CaAbp1-D1
Method in brief: as §1

[19] = biological target: CaAbp1-D2
Method in brief: as §1

[20] = biological target: CaBbc1
Method in brief: as §1

[21] = biological target: CaBem1-D1
Method in brief: as §1

[22] = biological target: CaBzz1-D1
Method in brief: as §1

[23] = biological target: CaBzz1-D2
Method in brief: as §1

[24] = biological target: CaCyk3
Method in brief: as §1

[25] = biological target: CaFus1
Method in brief: as §1

[26] = biological target: CaHof1
Method in brief: as §1

[27] = biological target: CaHse1
Method in brief: as §1

[28] = biological target: CaLsb1
Method in brief: as §1

[29] = biological target: CaLsb4
Method in brief: as §1

[30] = biological target: CaMyo5
Method in brief: as §1

[31] = biological target: CaNbp2
Method in brief: as §1

[32] = biological target: CaRvs167
Method in brief: as §1

[33] = biological target: CaRvs167-3
Method in brief: as §1

[34] = biological target: CaSho1
Method in brief: as §1

[35] = biological target: CaSla1-D1-D2
Method in brief: as §1

[36] = biological target: CaSla1-D3
Method in brief: as §1

[37] = biological target: ScAbp1
Method in brief: as §1

MKRSRPSRSIPYTTP
SPOT peptide array binding signal intensity [1]: 92 | SPOT peptide array binding signal intensity [2]: 65.5 | SPOT peptide array binding signal intensity [3]: 152 | SPOT peptide array binding signal intensity [4]: 53 | SPOT peptide array binding signal intensity [5]: 22 | SPOT peptide array binding signal intensity [6]: 8 | SPOT peptide array binding signal intensity [7]: 121 | SPOT peptide array binding signal intensity [8]: 23.5 | SPOT peptide array binding signal intensity [9]: 274 | SPOT peptide array binding signal intensity [10]: 3.5 | SPOT peptide array binding signal intensity [11]: 37 | SPOT peptide array binding signal intensity [12]: 3.25 | SPOT peptide array binding signal intensity [13]: 324 | SPOT peptide array binding signal intensity [14]: 2.5 | SPOT peptide array binding signal intensity [15]: 30.5 | SPOT peptide array binding signal intensity [16]: 21.5 | SPOT peptide array binding signal intensity [17]: ≤ 0 | SPOT peptide array binding signal intensity [18]: 504 | SPOT peptide array binding signal intensity [19]: 476 | SPOT peptide array binding signal intensity [20]: 347 | SPOT peptide array binding signal intensity [21]: 47.5 | SPOT peptide array binding signal intensity [22]: 172 | SPOT peptide array binding signal intensity [23]: 158 | SPOT peptide array binding signal intensity [24]: 108 | SPOT peptide array binding signal intensity [25]: 334 | SPOT peptide array binding signal intensity [26]: ≤ 0 | SPOT peptide array binding signal intensity [27]: 55.5 | SPOT peptide array binding signal intensity [28]: 2.75 | SPOT peptide array binding signal intensity [29]: 590 | SPOT peptide array binding signal intensity [30]: 13.8 | SPOT peptide array binding signal intensity [31]: 421 | SPOT peptide array binding signal intensity [32]: 18.3 | SPOT peptide array binding signal intensity [33]: 2 | SPOT peptide array binding signal intensity [34]: 250 | SPOT peptide array binding signal intensity [35]: 60 | SPOT peptide array binding signal intensity [36]: 14 | SPOT peptide array binding signal intensity [37]: 20

From the supplement of paper PMC4466140
